PubChem BioAssay (NCATS)
Results filed as inconclusive are left out. Values without a mark were called inactive. Active and inactive are the calls of the source. Calls come from the whole dose curve; tested in HEK293 reporter line.

Test: qHTS for Inhibitors of the Functional Ribonucleoprotein Complex (vRNP) of Lassa (LASV) Arenavirus: Viability assay - alamar blue signal for LASV Primary Screen (AID 1347083)
Settings: cell viability, alamar blue fluorescence (LASV minigenome counter-screen); series mostly up to 57.5 µM; activity change, negative = reduced viability: at the top concentration
% is set by controls: 0 for no effect and ±100 for the full control effect.
Note: nearly all actives have a fitted effect of over 80% in size.

Compound	activity change, negative = reduced viability
COc1cc(-c2oc3cc(O)cc(O)c3c(=O)c2O[C@@H]2O[C@H](CO)[C@@H](O)[C@H](O)[C@H]2O)cc(OC)c1O	4.23% [at 24.7 µM]
CCCCCCCCCOC(C)=O	-4.5% [at 115 µM]
CC1(C)O[C@@H]1COc1c2ccoc2cc2oc(=O)ccc12	-11.7%
CC(C)(COP(=O)(O)OP(=O)(O)OC[C@H]1O[C@@H](n2cnc3c(N)ncnc32)[C@H](O)[C@@H]1OP(=O)(O)O)[C@H](O)C(=O)NCCC(=O)NCCS	16.7%
CCCCc1ccc(O)cc1	-0.354% [at 115 µM]
O=C(OCCc1ccccc1)c1ccccc1	-26.6% [at 115 µM]
O=C(O)c1cccc(C(=O)O)n1	14.8% [at 115 µM]
COc1ccc(CCC(N)=O)cc1OC	-0.606%
CC1(C)CCC[C@@]2(C)CC=C(C(=O)O)[C@@H]3C[C@]312	-9.26%
CCCCCCCCCCCCCC	-4.84% [at 115 µM]
CC(=O)O[C@@H]1[C@H]2CC[C@@H]3[C@]1(C[C@@H](OC(C)=O)[C@@]1(O)C([C@@H]4O[C@@H]4C1(C)C)[C@]3(C)O)C[C@@]2(C)O (stereo partly specified)	-10.5%
O=C(/C=C/c1ccccc1)NCCc1cnc[nH]1	18.2%
COc1c2c(nc3occc13)C(CC=C(C)C)(OC)C(O)CC2 (stereo unspecified)	-9.82%
ClC1=C(Cl)[C@]2(Cl)[C@@H]3[C@@H](Cl)[C@H]4O[C@H]4[C@@H]3C1(Cl)C2(Cl)Cl	-21.7%
O=C(O)[C@@H]1Cc2c([nH]c3ccccc23)C2CCC(=O)N21 (stereo partly specified)	18.3%
COc1ccc2c3c([nH]c2c1)C(C)NCC3 (stereo unspecified)	0.0858%

Test: qHTS for Inhibitors of the Functional Ribonucleoprotein Complex (vRNP) of Lymphocytic Choriomeningitis Arenaviruses (LCMV): Viability assay - alamar blue signal for LCMV Primary Screen (AID 1347085); note: potency is the fitted concentration of half-maximal effect
Settings: alamar blue viability counter-screen, LCMV vRNP screen cells; series mostly up to 57.5 µM; activity change, negative = lower viability: at the top concentration

Compound	Potency	activity change, negative = lower viability
Nc1nc(Cl)nc2c1ncn2[C@@H]1O[C@H](CO)[C@@H](O)[C@H]1F	243 nM (active)	
COc1ccc([C@H]2c3cc(OC)c(OC)cc3C[C@@H](C)[C@@H]2C)cc1OC		12.4%
O=C(Nc1ccccc1Br)N[C@@H]1CCN(c2ccc(C(F)(F)F)cn2)C1		-4.27%
Cc1cnc(C)c(C)n1		9.06% [at 115 µM]
CCOC(=O)c1cccc(C(=O)OCC)n1		4.49%
O=C(NC(Cc1ccccc1)C(=O)O)c1ccccc1 (stereo unspecified)		10.1%
COc1cc(C)cc(C(=O)O)c1C1=C(O)c2cccc(O)c2C(=O)C1=O		-8.6%
O=C(NCO)c1cccnc1		2.36%
C/C=C/c1cc(OC)c2c(c1)[C@H](C)[C@@H](c1ccc(O)c(OC)c1)O2		10.4%
COC(=O)c1ccccc1OC		0.839% [at 115 µM]
CC(C)(O)[C@H](O)COc1c2occc2cc2ccc(=O)oc12		-9.2%
C[C@H]1[C@H](C)CC[C@]2(C)CC[C@]3(C)C(=CC(=O)C4[C@@]5(C)CC[C@H](O)C(C)(C)C5CC[C@]43C)[C@H]12 (stereo partly specified)		-1.62%
Cc1csc(NC(=O)c2sc3nc4c(c(C(F)(F)F)c3c2N)CCC4)n1		5.2%
C[C@]12C=CC(=O)N[C@@H]1CC[C@H]1[C@H]3CC[C@@H](C(=O)Nc4cc(C(F)(F)F)ccc4C(F)(F)F)[C@@]3(C)CC[C@@H]12		2.76%
S=C(NCc1ccccc1)NCc1ccccc1		15.3%
CCCCC[C@H](O)/C=C/C=C/C/C=C\CCCC(=O)O		9.71% [at 0.757 µM]
COC(=O)c1c(C)cc(O)c(C=O)c1O		15.6%
O=C(c1ccccc1)N1CCCCC1		8.43%
C/C=C(/C)C(=O)OC(C)(C)[C@@H]1Cc2c(ccc3ccc(=O)oc23)O1		-73.8%
CO[C@H]1C=CO[C@@]2(C)Oc3c(C)c(O)c4c(O)c(c(C=NN5CCN(C)CC5)c(O)c4c3C2=O)NC(=O)C(C)=CC=C[C@H](C)[C@H](O)[C@@H](C)[C@@H](O)[C@@H](C)[C@H](OC(C)=O)[C@H]1C		1.58% [at 19.1 µM]

Compound	Potency	activity change, negative = lower viability
CC1NC(C(=O)O)Cc2c1[nH]c1ccccc21 (stereo unspecified)		-2.7%
O=C1N[C@@H](Cc2c[nH]c3ccccc23)C(=O)N[C@H]1Cc1ccccc1		-2.37%
C=CC(O)CCCCC (stereo unspecified)		8.52% [at 115 µM]
COc1cc(O)cc2c1[C@@H]1Oc3c(ccc(O)c3CC=C(C)C)[C@@H]1CO2		1.02%
COc1cc(-c2oc3cc(O)cc(O)c3c(=O)c2O[C@@H]2O[C@H](CO)[C@@H](O)[C@H](O)[C@H]2O)cc(OC)c1O		17.7% [at 24.7 µM]
CCCCCCCCCOC(C)=O		26.2% [at 115 µM]
CC1(C)O[C@@H]1COc1c2ccoc2cc2oc(=O)ccc12		-11.4%
CC(C)(COP(=O)(O)OP(=O)(O)OC[C@H]1O[C@@H](n2cnc3c(N)ncnc32)[C@H](O)[C@@H]1OP(=O)(O)O)[C@H](O)C(=O)NCCC(=O)NCCS		40.4%
CCCCc1ccc(O)cc1		7.91% [at 115 µM]
O=C(OCCc1ccccc1)c1ccccc1		-1.39% [at 115 µM]
O=C(O)c1cccc(C(=O)O)n1		17.8% [at 115 µM]
COc1ccc(CCC(N)=O)cc1OC		0.925%
CC1(C)CCC[C@@]2(C)CC=C(C(=O)O)[C@@H]3C[C@]312		7.63%
CCCCCCCCCCCCCC		23.6% [at 115 µM]
CC(=O)O[C@@H]1[C@H]2CC[C@@H]3[C@]1(C[C@@H](OC(C)=O)[C@@]1(O)C([C@@H]4O[C@@H]4C1(C)C)[C@]3(C)O)C[C@@]2(C)O (stereo partly specified)		-7.33%
O=C(/C=C/c1ccccc1)NCCc1cnc[nH]1		-0.414%
COc1c2c(nc3occc13)C(CC=C(C)C)(OC)C(O)CC2 (stereo unspecified)		-16%
ClC1=C(Cl)[C@]2(Cl)[C@@H]3[C@@H](Cl)[C@H]4O[C@H]4[C@@H]3C1(Cl)C2(Cl)Cl		-12.1%
O=C(O)[C@@H]1Cc2c([nH]c3ccccc23)C2CCC(=O)N21 (stereo partly specified)		-1.49%
COc1ccc2c3c([nH]c2c1)C(C)NCC3 (stereo unspecified)		-41.7%
